Laboratory results as given in ChEMBL document CHEMBL3988442, “University of Dundee, Small-Polar-MMV Screening Library” (2021).

Assays:
[1] = target: T1, Aspartate--tRNA(Asp/Asn) ligase (Mycobacterium tuberculosis (strain ATCC 25618 / H37Rv)) (UniProt P9WFW3); assay: Assay for Asp RNA synthetase-1 from Mycobacterium tuberculosis; format: functional; parameters: scale not given: direction of the effect not stated beside the values; settings: 30 µM; further: in the data most compounds retested in dose-response had high values
T1 sequence (whole entry): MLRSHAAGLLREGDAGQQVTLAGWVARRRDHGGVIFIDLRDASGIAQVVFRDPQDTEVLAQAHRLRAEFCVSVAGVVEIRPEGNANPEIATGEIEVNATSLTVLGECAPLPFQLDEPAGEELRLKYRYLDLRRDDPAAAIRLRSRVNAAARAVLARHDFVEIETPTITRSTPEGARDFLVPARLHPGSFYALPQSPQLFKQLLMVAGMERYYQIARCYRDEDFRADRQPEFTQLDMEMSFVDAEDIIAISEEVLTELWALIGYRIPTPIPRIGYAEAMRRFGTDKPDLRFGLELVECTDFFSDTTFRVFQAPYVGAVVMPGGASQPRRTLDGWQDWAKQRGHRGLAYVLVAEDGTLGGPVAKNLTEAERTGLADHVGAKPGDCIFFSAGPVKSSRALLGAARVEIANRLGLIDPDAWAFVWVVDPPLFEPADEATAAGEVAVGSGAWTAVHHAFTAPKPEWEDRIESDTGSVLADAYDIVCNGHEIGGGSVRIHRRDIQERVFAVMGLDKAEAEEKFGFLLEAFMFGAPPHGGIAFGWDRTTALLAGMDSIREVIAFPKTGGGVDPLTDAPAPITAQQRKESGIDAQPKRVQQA

[2] = target: Shiga toxin 2 (Escherichia coli O157:H7) (UniProt P09385+P09386); assay: E. coli 0.157:H7 Shiga Toxin SOP - stx2 screening assay; format: functional; parameters: scale not given: direction of the effect not stated beside the values; settings: 30 µM

| SMILES | Percent Effect [1] | Percent Effect [2] |
| --- | --- | --- |
| Cc1nc(C)c(C(=O)NCCNC(=O)c2ccc(F)cc2F)s1 | -2.04% | -16% |
| CC(=O)N1CC(=O)N(c2cnn(C)c2)CC12CCN(CC1CC1)C2 (stereo unspecified) | 4.21% | -23.2% |
| O=C(CCn1ccccc1=O)Nc1ccc(I)cc1 | 8.05% | -26.1% |
| Cc1cnn(CC2CCCCN2CCC(=O)Nc2cc(C)on2)c1 (stereo unspecified) | 1.03% | 5.5% |
| CN(C)C(=O)COCc1cncc2c1CCN(Cc1nccn1C)C2 | 10.5% | -47.9% |
| CCOC(CC)C(=O)NCCC(=O)N1CCN(c2ncccn2)CC1 (stereo unspecified) | 1.17% | -0.0687% |
| Cc1ccc(NC2CCN(C(=O)c3cccc4ncccc34)CC2)nn1 | 3.98% | -2.02% |
| O=C1COc2cc(C(=O)NS(=O)(=O)c3ccccc3F)ccc2N1 | -0.702% | 0.482% |
| CN1N=C(C(=O)N(Cc2ccco2)C2CC2)CCC1=O | -2.73% | 1.36% |
| Cc1ccc(-c2nc(CN3CCn4c(nnc4C4CC4)C3)cs2)o1 | -4.03% | -88.7% |
| CCCNC(=O)c1c(-n2cnnn2)sc2c1CCC2 | 1.26% | -42% |
| Cn1cccc1CNC(=O)CCCc1nnc2ccccn12 | 1.36% | -34.1% |
| Cc1cc(CN(C)C(=O)NCC(C)N2CCc3ccccc32)no1 (stereo unspecified) | -1.27% | -6.14% |
| Cc1cc(NC(=O)NCc2ccccn2)n(C)n1 | 3.94% | -40.7% |
| CN1CC2(COCCN(C(=O)c3ccco3)C2)OCC1=O (stereo unspecified) | 8.76% | 9.96% |
| Cn1ccnc1CNC(=O)N1CCCC(Cc2nccn2C)C1 (stereo unspecified) | 0.605% | -13.5% |
| Cc1ccoc1-c1nnc(CN2CCn3c(nnc3C3CC3)C2)o1 | -2.98% | -36.6% |
| Cc1ccc(C(O)CNCCn2cccn2)cc1C (stereo unspecified) | -5.54% | 2.86% |
| CCN(Cc1ccc(OC)c(F)c1)C(=O)c1ccc(C)[nH]c1=O | -0.589% | 30.6% |
| Cc1cnc(CN(C)C2CCN(Cc3nc4ccccc4n3C)C2)o1 (stereo unspecified) | -5.16% | -27.3% |
| Cc1cnc(CN(Cc2ccccc2)CC(O)c2cccs2)cn1 (stereo unspecified) | -1.43% | -15.5% |
| CNC(=O)c1cnc(/C=C/c2cc(OC)cc(OC)c2)s1 | 5.76% | -89.3% |
| CC(=O)N(Cc1noc(C2CC2)n1)C1CCN(Cc2nccn2C)C1 (stereo unspecified) | -4.37% | 12.9% |
| CCNC(c1cccnc1)c1ccc(F)c(F)c1 (stereo unspecified) | -4.58% | 10.8% |
| Cc1nnc(C(C)NCC2(c3ccc(Cl)cc3)CCCC2)o1 (stereo unspecified) | 4.47% | 3.13% |
| CCS(=O)(=O)N1CCC2(CCCN(Cc3cc(OC)ccc3F)C2)C1 (stereo unspecified) | 0.836% | -3.7% |

| SMILES | Percent Effect [1] | Percent Effect [2] |
| --- | --- | --- |
| CCCS(=O)(=O)N1CCN(c2ccnc(N3CCCC3)n2)CC1 | 2.06% | -50.6% |
| O=C(c1cccs1)N1CCC(O)(CN2CCc3ccccc3C2)C1 (stereo unspecified) | -5.2% | -25.3% |
| CCn1cnnc1CNC(=O)NCC(c1cccs1)N1CCCC1 (stereo unspecified) | -1.91% | -4.89% |
| O=C(c1cccs1)N1CCC(Cn2nc(-c3ccco3)ccc2=O)CC1 | -3.23% | 5.24% |
| COCCC(=O)N1CCC2(COCc3cnc(-c4ccccc4)nc32)C1 (stereo unspecified) | -4.87% | -3.09% |
| Cn1cc(C(=O)N2CCC(Cc3nccs3)CC2)cn1 | 2.4% | 59.9% |
| CC(C)Nc1nc2c(cc1C(=O)N(C)C)CCNCC2 | 3.61% | -0.0143% |
| Cc1ccc(N2CCCc3sc(C(=O)NCc4cccnc4)nc32)nn1 | -2.44% | -41.7% |
| N#Cc1ccc(C(=O)N2CC[C@H]3[C@@H]2CCC(=O)N3c2ccccc2)cc1 | 0.485% | -9.64% |
| COCC1CN(S(C)(=O)=O)Cc2ncn(CC3CC3)c21 (stereo unspecified) | -3.82% | -1.74% |
| CC(C(=O)N1CCC(Nc2cccnn2)CC1)n1ccnc1 (stereo unspecified) | 7.4% | 0.729% |
| Cc1cc(NC(=O)NCC(O)c2ccc(Cl)cc2Cl)n(C)n1 (stereo unspecified) | -2.66% | 24.8% |
| CC(=O)NCc1ccc(C(=O)N2CCCCC2Cn2cccn2)o1 (stereo unspecified) | 0.175% | -2.7% |
| CCOc1nnc(CN(C)CC2CCCN2c2cccnn2)s1 (stereo unspecified) | -1.14% | -14.4% |
| CCN(Cc1cccc2c1OCO2)C(=O)NC1CC1 | -0.162% | -11% |
| COc1ccc(-c2nc(CN3CCCC3Cn3cccn3)no2)cc1 (stereo unspecified) | -3.19% | -24.1% |
| COCC1CN(Cc2ccsc2)Cc2nn(C)cc21 (stereo unspecified) | 15.7% | -13.1% |
| Cc1cc(NC(=O)CN2CCN(c3nccs3)C(C)C2)n(C)n1 (stereo unspecified) | 7.92% | 7.19% |
| OC(CN1CCN(Cc2nnc(C3CC3)o2)CC1)c1ccccc1 (stereo unspecified) | -1.28% | 6.16% |
| COc1ncccc1NC(=O)N(Cc1ccc(C)o1)C1CC1 | -0.455% | 12.1% |
| CCc1noc(C(C)N2CCN(Cc3nnc(C4CC4)o3)CC2)n1 (stereo unspecified) | -4.98% | 10.9% |
| Cc1cc(NC(=O)NCC(C)O)n(C)n1 (stereo unspecified) | -2.68% | -5.14% |
| c1ccc(CC2CCN(Cc3ccnc(-c4cccnc4)n3)CC2)cc1 | 0.908% | -6.53% |
| CCS(=O)(=O)N1CCC2(CC1)CC(Oc1ccccn1)CO2 (stereo unspecified) | -0.51% | 0.988% |
| CCN1C[C@H]2CCN(C(C)=O)CC[C@H]2S1(=O)=O | -0.319% | -50.9% |
| O=C(CCc1ccc(O)cc1)N1CCC(Cc2ccc(CO)cc2)C1 (stereo unspecified) | -0.39% | -14.8% |

| SMILES | Percent Effect [1] | Percent Effect [2] |
| --- | --- | --- |
| COc1ccc(OC)c(CCNC(=O)NC(C)Cn2ccnc2)c1 (stereo unspecified) | -6.68% | 31% |
| COCCN1CCC2(CC1)CC(COC)N(c1ncccn1)C2 (stereo unspecified) | 0.446% | -9.07% |
| O=C(Cc1cccs1)N1C[C@@H]2COC[C@]2(COc2cccnc2)C1 | -6.32% | -1.18% |
| Cc1nn(C)c(C)c1C1CCCN1CC(=O)NC(C1CC1)C1CC1 (stereo unspecified) | -3.8% | -0.393% |
| Cc1nc2ccccc2c(=O)n1CCC(=O)N1CCSCC1 | 1.9% | 7.96% |
| O=C(Cn1cnc(NC(=O)CC2CCCC2)n1)NCc1ccccc1 | -1.37% | 12.3% |
| O=C(Nc1ccccc1)C1=CC2(CCNCC2)c2ccccc21 | 1.3% | -14.6% |
| CCN(C)c1ncnc2c1CCN(Cc1csc(C)n1)CC2 | -3.19% | -3.16% |
| c1ccc(-c2ccc(C3CNCCO3)nc2)cc1 (stereo unspecified) | 7.81% | -59.5% |
| COCCCNC(=O)CN1CCCC1c1c(C)nn(C)c1Cl (stereo unspecified) | -4.32% | -37% |
| CNC(=O)c1ccc(OC2CCN(S(C)(=O)=O)CC2)c(Cl)c1 | -0.864% | -64.7% |
| Cn1ncc2c(=O)[nH]c(CN3CCCC3c3cccs3)nc21 (stereo unspecified) | -0.799% | 3.97% |
| c1ccc(Cc2noc(CNC3CCc4ncnn4C3)n2)cc1 (stereo unspecified) | -0.932% | 2.15% |
| O=C1CC(c2cccnc2)c2c(c(C(=O)O)cn2-c2ccccc2)N1 (stereo unspecified) | 4.82% | -6.55% |
| NC(=O)c1ccc(S(=O)(=O)NC(=O)COc2ccc3c(c2)CCC3)cc1 | -2.01% | 13.5% |
| Cn1ccnc1CN1CCC2(CC(=O)N(c3cccc(F)c3)C2)C1 (stereo unspecified) | 6.19% | -33.1% |
| FC(F)(F)Cn1ccnc1CN1CCOC(Cn2cccn2)C1 (stereo unspecified) | 1.38% | 8.38% |
| O=C1[C@H]2CC[C@H](CN(S(=O)(=O)c3ccccc3)C2)N1Cc1cscn1 | 1.23% | -25.8% |
| Cc1cnn(CC2CN(CCS(=O)(=O)c3ccccc3)CCO2)c1 (stereo unspecified) | -0.24% | 0.99% |
| c1ccc(-c2ncc(CNC3CCc4ncnn4C3)cn2)cc1 (stereo unspecified) | -0.626% | 13.4% |
| O=C(c1ccc(C2CCCO2)s1)N1CCS(=O)(=O)CC1 (stereo unspecified) | 3.74% | -6.97% |
| CCc1nc(C(=O)N2CCN(C)CC2C)nn1-c1ccccc1Cl (stereo unspecified) | 11.5% | 26.3% |
| CCc1ncc2c(n1)CN(CC(=O)Nc1nnc(C)s1)CC2 | 4.25% | -18.6% |
| Cc1ccc(S(=O)(=O)NC2CC2)cc1C | -2.59% | -0.587% |
| O=S(=O)(c1ccccc1)N1CCC2(CCCN2CC2CCCC2)C1 (stereo unspecified) | -2.77% | 9.27% |
| C1CC1c1nsc(N2CCN(C3CC3)CC2)n1 | 2.04% | -7.43% |

| SMILES | Percent Effect [1] | Percent Effect [2] |
| --- | --- | --- |
| Cc1ncc2c(n1)CN(Cc1nnc(-c3occc3C)o1)CC2 | 12.2% | -43.7% |
| CS(=O)(=O)N1Cc2ccccc2C2(CCN(C(=O)c3ccno3)CC2)C1 | 1.46% | -6.76% |
| Cc1cc(C2CCCN2CC(=O)N(CCC#N)c2ccccc2F)on1 (stereo unspecified) | 3.09% | 0.491% |
| CCn1ncnc1C(C)NC(=O)C1CCN(C(C)C)CC1 (stereo unspecified) | 3.06% | -16.7% |
| COCCN1CCc2cc(C(=O)N(C)C)c(NCC3CC3)nc2CC1 | 0.183% | 0.232% |
| O=C(c1cccnc1)N1CCn2nnc(COc3cccnc3)c2C1 | 6.79% | -23.3% |
| CNC(=O)c1ccc(C2CN(C(=O)c3cncs3)CCO2)nc1 (stereo unspecified) | 3.26% | -3.71% |
| CC(C)NC(=O)c1ccc2c(c1)nc1n2CCN(c2ccccc2)C1 | 0.0581% | -15.6% |
| O=C(Nc1cc(C(F)(F)F)c[nH]c1=O)N1CCCSCC1 | 5.77% | 8.92% |
| Cc1cc2cc(C(=O)N[C@@H]3CC[C@@H](N4CCOCC4)[C@@H]3O)ccc2o1 | 2.49% | 4.91% |
| COc1cc(CC(O)CO)c(OC)c2c1OCO2 (stereo unspecified) | -3.19% | -10.5% |
| CCC1c2ccsc2CCN1C(=O)NCCNc1ncccn1 (stereo unspecified) | -3.52% | 10.9% |
| COCCC(=O)N1CCc2cc(Cl)cc(Cl)c2C1 | 1.46% | -18.1% |
| Cc1ccccc1OCCC(=O)OC(C)C(=O)Nc1sccc1C(N)=O (stereo unspecified) | -2.83% | -38.1% |
| CCn1cc(CN2CCCN(C(=O)CCCn3cncn3)CC2)cn1 | -4.34% | -21.5% |
| CCNC(=O)c1ccnc(NCC2COc3cc(OC)ccc3C2)c1 (stereo unspecified) | -2.64% | -9.33% |
| O=C1COC2(CCN(Cc3cccs3)CC2)CN1c1ccccc1 | -2.62% | -22% |
| Cc1nccn1-c1cc(CNC(=O)c2ccccn2)ccn1 | 8.28% | -3.43% |
| COCC1COCCC12CCN(C(=O)CCc1ccccc1)CC2 (stereo unspecified) | 3.96% | -14.9% |
| Cc1ccc(NC2CCN(C(=O)CCNS(C)(=O)=O)CC2)nn1 | -2.45% | -0.275% |
| CCN1CCN(S(=O)(=O)c2cc(Cl)c(Cl)cc2C)CC1 | -2.76% | -10.7% |
| c1csc(CN2CCn3c(Cn4cncn4)cnc3C2)n1 | -1.25% | -17.5% |
| CC(NCC1=Cc2cc(Cl)ccc2OC1)c1nnc2n1CCCC2 (stereo unspecified) | 1.06% | -9.58% |
| Cc1cc(C(=O)N2CCN(C(=O)Cc3ccccn3)CC2)c(C)s1 | 2.55% | 7.06% |
| Cc1ncsc1C(=O)NCCn1nc(C2CCNC2)c2cccnc21 (stereo unspecified) | -3.63% | -7% |
